Results as given in PubChem BioAssay (EPA / NIEHS).
Inconclusive results are not listed. Calls of active or inactive are those of the source. How the source made its calls, unless noted: active means hit-call score of the fitted dose curve at least 0.9, where 1 is the maximum; inactive means score below 0.9.

Legend:
[1] = read-out: Intercellular Adhesion Molecule 1 (ICAM1), ICAM1 (gene 3383); test: BSK_3C_ICAM1: BioMAP Diversity Plus: 3C Assay for Intercellular Adhesion Molecule 1 (ICAM1) Biomarker Activity (AID 2283003); conditions: primary human endothelial cells (HUVEC); actives raise or lower the signal
Summary of the method: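 ELISA read-out of ICAM-1; HUVEC (primary human), 3C system, 24 h post-dosing; bidirectional fit vs DMSO baseline.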

[2] = target: human Retinoic Acid Receptor beta (RARb), RARB (gene 5915) (UniProt P10826); test: ATG_RARb_TRANS: Attagene TRANS-FACTORIAL HepG2 Assay for human Retinoic Acid Receptor beta (AID 2283004; active means hit-call score of the fitted dose curve at least 0.9, where 1 is the maximum)
Sequence of human Retinoic Acid Receptor beta (RARb), RARB (gene 5915) (P10826 whole entry, looked up, the tested form may be a part): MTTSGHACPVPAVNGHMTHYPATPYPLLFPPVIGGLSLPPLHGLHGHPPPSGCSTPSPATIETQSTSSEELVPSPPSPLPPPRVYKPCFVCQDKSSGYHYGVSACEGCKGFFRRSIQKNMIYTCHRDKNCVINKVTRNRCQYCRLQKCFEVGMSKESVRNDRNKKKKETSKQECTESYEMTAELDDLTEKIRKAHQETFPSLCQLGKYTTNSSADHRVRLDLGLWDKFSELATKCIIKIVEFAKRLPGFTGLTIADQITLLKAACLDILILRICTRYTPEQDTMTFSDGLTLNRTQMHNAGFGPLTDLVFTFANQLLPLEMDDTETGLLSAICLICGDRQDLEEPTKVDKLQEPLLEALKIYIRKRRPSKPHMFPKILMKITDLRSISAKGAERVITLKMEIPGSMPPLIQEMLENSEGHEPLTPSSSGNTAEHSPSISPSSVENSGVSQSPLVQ
Summary of the method: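 Readout is reporter mRNA induction: RNA reverse-transcribed, PCR-amplified, FAM-labelled, HpaI-cut and resolved by capillary electrophoresis. Transiently transfected HepG2 cells carrying exogenous NR–Gal4 chimeras were dosed for 24 h; activity fitted upward relative to DMSO.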

[3] = BSK_3C_Proliferation: Cell Proliferation Assessment in the BioMAP Diversity Plus: 3C Assay (AID 2283006); conditions: primary human endothelial cells (HUVEC);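 on AC50: potency may reflect either rise or fall in cell number versus DMSO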
Summary of the method: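 HUVEC, sub-confluent; 48 h chemical exposure; 10% TCA fix, 0.1% SRB stain, A560 total protein. Gain or loss of signal fitted both directions vs DMSO control.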

[4] = target: Peroxisome proliferator-activated receptor gamma (Homo sapiens) (UniProt P37231); test: ATG_PPARg_TRANS: Attagene TRANS-FACTORIAL HepG2 Assay for human Peroxisome Proliferator-activated Receptor-gamma (PPARg) (AID 2283007; active means hit-call score of the fitted dose curve at least 0.9, where 1 is the maximum)
Sequence of Peroxisome proliferator-activated receptor gamma (Homo sapiens) (P37231 whole entry, looked up, the tested form may be a part): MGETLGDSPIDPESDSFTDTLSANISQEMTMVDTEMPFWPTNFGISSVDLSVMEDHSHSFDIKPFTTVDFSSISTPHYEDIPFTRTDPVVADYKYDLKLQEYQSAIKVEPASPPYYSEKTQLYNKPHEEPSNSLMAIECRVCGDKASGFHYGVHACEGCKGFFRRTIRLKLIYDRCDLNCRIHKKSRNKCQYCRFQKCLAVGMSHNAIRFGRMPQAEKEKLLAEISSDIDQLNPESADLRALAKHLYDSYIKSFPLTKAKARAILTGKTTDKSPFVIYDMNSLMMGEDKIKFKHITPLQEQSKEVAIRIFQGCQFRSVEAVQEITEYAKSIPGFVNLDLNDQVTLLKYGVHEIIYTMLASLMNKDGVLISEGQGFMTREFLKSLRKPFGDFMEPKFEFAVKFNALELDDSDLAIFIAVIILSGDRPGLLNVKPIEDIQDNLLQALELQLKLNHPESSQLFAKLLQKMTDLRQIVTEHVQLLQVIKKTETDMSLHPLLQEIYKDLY
Summary of the method: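 After 24 h of chemical exposure, transfected HepG2 cells carrying PPARγ-Gal4 chimera reporter constructs are lysed for RNA. Reporter transcripts are measured by RT-PCR and capillary electrophoresis with fluorescent labelling, and gain of signal is fitted versus DMSO.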

[5] = target: Nuclear receptor subfamily 1 group I member 2 (Homo sapiens) (UniProt O75469); test: ATG_PXR_TRANS: Attagene TRANS-FACTORIAL HepG2 Assay for human Pregnane X Receptor (PXR) (AID 2283008; active means hit-call score of the fitted dose curve at least 0.9, where 1 is the maximum)
Sequence of Nuclear receptor subfamily 1 group I member 2 (Homo sapiens) (O75469 whole entry, looked up, the tested form may be a part): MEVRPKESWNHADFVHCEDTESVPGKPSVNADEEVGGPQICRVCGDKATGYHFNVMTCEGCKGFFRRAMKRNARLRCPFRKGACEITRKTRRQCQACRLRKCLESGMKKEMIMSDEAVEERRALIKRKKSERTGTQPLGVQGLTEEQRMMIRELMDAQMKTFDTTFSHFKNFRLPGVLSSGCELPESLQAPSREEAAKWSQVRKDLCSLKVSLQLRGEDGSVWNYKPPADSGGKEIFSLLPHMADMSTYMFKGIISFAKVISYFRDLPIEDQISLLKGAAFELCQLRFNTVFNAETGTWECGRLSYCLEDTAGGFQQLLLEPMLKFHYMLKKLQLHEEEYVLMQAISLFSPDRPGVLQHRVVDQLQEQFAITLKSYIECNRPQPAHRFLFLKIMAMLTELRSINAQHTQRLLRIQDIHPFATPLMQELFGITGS
Summary of the method: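 Multiplexed TRANS reporter panel in HepG2; this component tracks PXR-Gal4-driven reporter mRNA after 24 h dosing, measured by RT-PCR with capillary electrophoresis fluorescence, fitted against DMSO.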

[6] = target: human Retinoic Acid Receptor gamma (RARg), RARG (gene 5916) (UniProt P13631); test: ATG_RARg_TRANS: Attagene TRANS-FACTORIAL HepG2 Assay for human Retinoic Acid Receptor gamma (RARg) (AID 2283009; active means hit-call score of the fitted dose curve at least 0.9, where 1 is the maximum)
Sequence of human Retinoic Acid Receptor gamma (RARg), RARG (gene 5916) (P13631 whole entry, looked up, the tested form may be a part): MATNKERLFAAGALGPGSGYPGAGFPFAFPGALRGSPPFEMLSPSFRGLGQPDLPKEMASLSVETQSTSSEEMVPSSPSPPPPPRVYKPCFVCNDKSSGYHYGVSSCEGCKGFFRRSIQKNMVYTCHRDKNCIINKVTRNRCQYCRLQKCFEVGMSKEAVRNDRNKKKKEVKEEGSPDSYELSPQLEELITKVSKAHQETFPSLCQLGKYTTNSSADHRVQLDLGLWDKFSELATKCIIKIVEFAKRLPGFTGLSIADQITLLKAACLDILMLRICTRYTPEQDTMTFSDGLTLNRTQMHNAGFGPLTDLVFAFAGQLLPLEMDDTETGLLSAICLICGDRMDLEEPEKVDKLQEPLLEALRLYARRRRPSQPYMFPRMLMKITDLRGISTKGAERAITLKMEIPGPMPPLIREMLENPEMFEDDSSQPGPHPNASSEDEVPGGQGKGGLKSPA
Summary of the method: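 Readout: reporter transcript levels via RT-PCR, 6-FAM primer-extension labelling, HpaI digestion and capillary electrophoresis. Cells: HepG2 carrying transfected RARg-GAL4 chimera plus UAS reporter set. Dosing 24 h; DMSO negative control.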

[7] = target: Retinoic acid receptor RXR-alpha (Homo sapiens) (UniProt P19793); test: ATG_RXRa_TRANS: Attagene TRANS-FACTORIAL HepG2 Assay for human Retinoid X Receptor alpha (RXRa) (AID 2283012; active means hit-call score of the fitted dose curve at least 0.9, where 1 is the maximum)
Sequence of Retinoic acid receptor RXR-alpha (Homo sapiens) (P19793 whole entry, looked up, the tested form may be a part): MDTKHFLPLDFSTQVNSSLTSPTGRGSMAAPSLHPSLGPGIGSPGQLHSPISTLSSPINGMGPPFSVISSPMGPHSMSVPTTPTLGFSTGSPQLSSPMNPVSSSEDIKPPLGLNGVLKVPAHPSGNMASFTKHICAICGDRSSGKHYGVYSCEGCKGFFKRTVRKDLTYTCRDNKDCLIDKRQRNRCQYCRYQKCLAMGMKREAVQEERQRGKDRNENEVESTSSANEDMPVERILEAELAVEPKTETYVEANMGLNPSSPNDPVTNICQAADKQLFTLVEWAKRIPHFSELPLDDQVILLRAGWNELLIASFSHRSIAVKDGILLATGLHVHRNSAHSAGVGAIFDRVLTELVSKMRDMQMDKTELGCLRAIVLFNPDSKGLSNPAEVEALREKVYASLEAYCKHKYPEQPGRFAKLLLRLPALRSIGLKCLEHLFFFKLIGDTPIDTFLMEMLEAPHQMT
Summary of the method: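 Read-out: fluorescent reporter-transcript fragments quantified by capillary electrophoresis after RT-PCR. Transiently transfected HepG2 cells carrying GAL4-UAS reporters and NR-GAL4 chimeras were exposed to chemical for 24 h; activity scored as increase over DMSO.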

[8] = read-out: E-selectin (Homo sapiens) (UniProt P16581); test: BSK_3C_Eselectin: BioMAP Diversity Plus: 3C Assay for Eselectin Biomarker Activity (AID 2283015); conditions: primary human endothelial cells (HUVEC); actives raise or lower the signal
Summary of the method: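 HUVEC, 3C stimulation; compound exposure 24 h; E-selectin by ELISA; gain- or loss-of-signal fitted bidirectionally vs DMSO baseline.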

[9] = read-out: Interleukin-1 alpha (IL1a), IL1A (gene 3552); test: BSK_BE3C_IL1a: BioMAP Diversity Plus: BE3C Assay for Interleukin-1 alpha (IL1a) Biomarker Activity (AID 2283016); conditions: primary human bronchial epithelial cells; actives raise or lower the signal
Summary of the method: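 ELISA read-out of IL-1a from human lung bronchial epithelial primary cells, 24 h post-dose. Gain or loss of signal fitted relative to DMSO negative control.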

[10] = read-out: Monocyte Chemoattractant Protein-1 (MCP1), CCL2 (gene 6347); test: BSK_4H_MCP1: BioMAP Diversity Plus: 4H Assay for Monocyte Chemoattractant Protein-1 (MCP1) Biomarker Activity (AID 2283018); conditions: primary human endothelial cells (HUVEC); actives raise or lower the signal
Summary of the method: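 HUVEC primary cells, 24 h post-dose, MCP-1 by ELISA. Gain or loss of signal fitted bidirectionally vs DMSO baseline. Cytotoxicity: SRB stain (0.1% after 10% TCA fixation), read 560 nm, parallel cultures.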

[11] = read-out: Human Leukocyte Antigen - DR isotype (HLADR), HLA-DRA (gene 3122); test: BSK_3C_HLADR: BioMAP Diversity Plus: 3C Assay for Human Leukocyte Antigen - DR isotype (HLADR) Biomarker Activity (AID 2283019); conditions: primary human endothelial cells (HUVEC); actives raise or lower the signal
Summary of the method: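 HUVEC, 3C stimulation, 24 h post-dose; HLA-DR by ELISA; bidirectional curve fit vs DMSO baseline; gain or loss of signal scored.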

[12] = read-out: Interleukin-8 (IL8), CXCL8 (gene 3576); test: BSK_3C_IL8: BioMAP Diversity Plus: 3C Assay for Interleukin-8 (IL8) Biomarker Activity (AID 2283020); conditions: primary human endothelial cells (HUVEC); actives raise or lower the signal
Summary of the method: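 HUVEC, 3C stimulation; 24 h compound exposure; IL-8 read by ELISA; gain or loss of signal fitted relative to DMSO control.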

[13] = read-out: Monokine induced gamma interferon (MIG), CXCL9 (gene 4283); test: BSK_3C_MIG: BioMAP Diversity Plus: 3C Assay for Monokine induced gamma interferon (MIG) Biomarker Activity (AID 2283021); conditions: primary human endothelial cells (HUVEC); actives raise or lower the signal
Summary of the method: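 HUVEC, 3C system; 24 h chemical exposure; MIG by ELISA; bidirectional fit vs DMSO baseline.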

[14] = target: human Vitamin D Receptor (VDR), VDR (gene 7421) (UniProt P11473); test: ATG_VDR_TRANS: Attagene TRANS-FACTORIAL HepG2 Assay for human Vitamin D Receptor (VDR) (AID 2283022; active means hit-call score of the fitted dose curve at least 0.9, where 1 is the maximum)
Sequence of human Vitamin D Receptor (VDR), VDR (gene 7421) (P11473 whole entry, looked up, the tested form may be a part): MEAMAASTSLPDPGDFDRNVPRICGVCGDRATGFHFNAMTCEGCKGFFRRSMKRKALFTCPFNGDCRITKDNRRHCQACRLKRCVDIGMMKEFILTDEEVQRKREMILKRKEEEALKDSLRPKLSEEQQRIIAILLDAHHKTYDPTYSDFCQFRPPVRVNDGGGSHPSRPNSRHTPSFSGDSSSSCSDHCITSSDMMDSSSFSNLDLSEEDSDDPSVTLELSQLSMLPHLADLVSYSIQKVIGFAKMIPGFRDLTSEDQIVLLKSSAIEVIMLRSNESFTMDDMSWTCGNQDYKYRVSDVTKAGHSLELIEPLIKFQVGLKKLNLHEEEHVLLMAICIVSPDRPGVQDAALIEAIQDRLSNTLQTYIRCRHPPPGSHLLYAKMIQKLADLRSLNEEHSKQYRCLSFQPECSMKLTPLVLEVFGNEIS
Summary of the method: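 RT-PCR/capillary electrophoresis read-out of reporter mRNA induction in transiently transfected HepG2; 24 h dosing; chimeric NR-Gal4 (TRANS format); gain-of-signal fit against DMSO baseline.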

[15] = read-out: Monocyte Chemoattractant Protein-1 (MCP1), CCL2 (gene 6347); test: BSK_3C_MCP1: BioMAP Diversity Plus: 3C Assay for Monocyte Chemoattractant Protein-1 (MCP1) Biomarker Activity (AID 2283017); conditions: primary human endothelial cells (HUVEC); actives raise or lower the signal
Summary of the method: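 HUVEC, 3C system; 24 h chemical exposure; MCP-1 by ELISA; bidirectional curve fit vs DMSO baseline.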

[16] = target: Retinoic acid receptor alpha (Homo sapiens) (UniProt P10276); test: ATG_RARa_TRANS: Attagene TRANS-FACTORIAL HepG2 Assay for human Retinoic Acid Receptor alpha (RARa) (AID 2283005; active means hit-call score of the fitted dose curve at least 0.9, where 1 is the maximum)
Sequence of Retinoic acid receptor alpha (Homo sapiens) (P10276 whole entry, looked up, the tested form may be a part): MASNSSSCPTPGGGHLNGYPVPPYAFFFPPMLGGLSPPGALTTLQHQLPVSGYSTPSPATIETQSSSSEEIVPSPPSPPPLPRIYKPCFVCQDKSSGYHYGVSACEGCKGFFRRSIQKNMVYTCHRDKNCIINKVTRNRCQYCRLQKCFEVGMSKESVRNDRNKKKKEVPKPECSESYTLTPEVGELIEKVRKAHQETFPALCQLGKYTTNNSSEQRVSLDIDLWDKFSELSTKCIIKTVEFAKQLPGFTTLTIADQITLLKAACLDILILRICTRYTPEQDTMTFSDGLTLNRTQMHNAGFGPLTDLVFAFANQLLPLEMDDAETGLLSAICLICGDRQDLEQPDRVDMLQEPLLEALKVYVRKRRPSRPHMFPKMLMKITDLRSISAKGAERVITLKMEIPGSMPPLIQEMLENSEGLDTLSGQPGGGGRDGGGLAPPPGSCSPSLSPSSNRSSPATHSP
Summary of the method: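 HepG2 transiently transfected with multiplex GAL4-UAS reporter units including a human RARa–GAL4 chimera; 24 h compound exposure. Reporter mRNA quantified by RT-PCR, 6-FAM labeling and capillary electrophoresis; gain of signal versus DMSO.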

[17] = target: human RAR-related Orphan Receptor beta (RORb), RORB (gene 6096) (UniProt Q92753); test: ATG_RORb_TRANS: Attagene TRANS-FACTORIAL HepG2 Assay for human RAR-related Orphan Receptor beta (RORb) (AID 2283010; active means hit-call score of the fitted dose curve at least 0.9, where 1 is the maximum)
Summary of the method: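 HepG2, transient MRTU transfection (GAL4-UAS reporters, exogenous NR-Gal4 chimeras); 24 h compound exposure; total RNA → RT-PCR → 6-FAM primer extension → HpaI digest → CE fluorescence. Positive direction vs DMSO baseline.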

[18] = target: human RAR-related Orphan Receptor gamma (RORg), RORC (gene 6097) (UniProt P51449); test: ATG_RORg_TRANS: Attagene TRANS-FACTORIAL HepG2 Assay for human RAR-related Orphan Receptor gamma (RORg) (AID 2283011; active means hit-call score of the fitted dose curve at least 0.9, where 1 is the maximum)
Sequence of human RAR-related Orphan Receptor gamma (RORg), RORC (gene 6097) (P51449 whole entry, looked up, the tested form may be a part): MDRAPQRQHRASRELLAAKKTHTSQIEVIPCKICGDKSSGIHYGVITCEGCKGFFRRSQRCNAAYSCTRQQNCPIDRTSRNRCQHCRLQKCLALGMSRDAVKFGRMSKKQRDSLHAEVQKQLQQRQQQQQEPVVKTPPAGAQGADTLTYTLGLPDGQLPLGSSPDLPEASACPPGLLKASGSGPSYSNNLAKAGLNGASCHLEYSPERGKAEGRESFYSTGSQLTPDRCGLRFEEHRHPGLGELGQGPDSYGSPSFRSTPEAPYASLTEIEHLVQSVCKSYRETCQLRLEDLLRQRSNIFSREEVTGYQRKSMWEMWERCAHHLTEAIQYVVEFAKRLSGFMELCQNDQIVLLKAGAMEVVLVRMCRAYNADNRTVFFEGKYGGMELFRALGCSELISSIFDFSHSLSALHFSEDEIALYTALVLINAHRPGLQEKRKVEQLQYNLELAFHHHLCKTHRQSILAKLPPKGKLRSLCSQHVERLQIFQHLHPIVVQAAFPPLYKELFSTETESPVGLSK
Summary of the method: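 Transient MRTU transfection of HepG2 (TRANS format, exogenous NR-Gal4 chimera). 24 h dosing. Total RNA → oligo(dT) RT → PCR → 6-FAM labelling → HpaI cut → CE. Gain vs DMSO.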

[19] = target: human Retinoid X Receptor beta (RXRb), RXRB (gene 6257) (UniProt P28702); test: ATG_RXRb_TRANS: Attagene TRANS-FACTORIAL HepG2 Assay for human Retinoid X Receptor beta (RXRb) (AID 2283013; active means hit-call score of the fitted dose curve at least 0.9, where 1 is the maximum)
Sequence of human Retinoid X Receptor beta (RXRb), RXRB (gene 6257) (P28702 whole entry, looked up, the tested form may be a part): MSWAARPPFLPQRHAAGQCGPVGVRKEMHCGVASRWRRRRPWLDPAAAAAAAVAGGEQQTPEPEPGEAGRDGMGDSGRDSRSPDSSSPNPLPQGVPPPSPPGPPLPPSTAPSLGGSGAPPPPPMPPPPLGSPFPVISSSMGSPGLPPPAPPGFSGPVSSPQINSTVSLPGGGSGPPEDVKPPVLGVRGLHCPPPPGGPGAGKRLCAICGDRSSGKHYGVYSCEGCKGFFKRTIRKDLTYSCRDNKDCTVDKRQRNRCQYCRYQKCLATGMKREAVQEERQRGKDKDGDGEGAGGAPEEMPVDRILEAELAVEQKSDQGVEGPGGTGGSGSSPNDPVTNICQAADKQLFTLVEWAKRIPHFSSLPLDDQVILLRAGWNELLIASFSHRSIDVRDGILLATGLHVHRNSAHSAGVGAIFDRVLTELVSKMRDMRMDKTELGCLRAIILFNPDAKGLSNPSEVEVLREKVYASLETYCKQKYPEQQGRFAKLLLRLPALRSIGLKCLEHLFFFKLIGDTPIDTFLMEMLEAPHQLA
Summary of the method: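 Read-out: reporter mRNA induction via RT-PCR plus capillary electrophoresis fluorescence, analysed as signal increase relative to DMSO. Cells were human HepG2, transiently transfected with GAL4-UAS reporter constructs and chimeric receptor-Gal4 fusions, dosed for 24 h.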

[20] = target: human Thyroid Receptor alpha (THRa1), THRA (gene 7067) (UniProt P10827); test: ATG_THRa1_TRANS: Attagene TRANS-FACTORIAL HepG2 Assay for human Thyroid Receptor alpha (THRa1) (AID 2283014; active means hit-call score of the fitted dose curve at least 0.9, where 1 is the maximum)
Summary of the method: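 Transient HepG2 transfection, NR-Gal4 chimera driving GAL4-UAS reporters; 24 h compound exposure; total RNA, oligo(dT) RT, PCR, fluorescent primer extension, capillary electrophoresis. Upward direction vs DMSO control.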

Measured: AC50

Sequence of E-selectin (Homo sapiens) (P16581 whole entry, looked up): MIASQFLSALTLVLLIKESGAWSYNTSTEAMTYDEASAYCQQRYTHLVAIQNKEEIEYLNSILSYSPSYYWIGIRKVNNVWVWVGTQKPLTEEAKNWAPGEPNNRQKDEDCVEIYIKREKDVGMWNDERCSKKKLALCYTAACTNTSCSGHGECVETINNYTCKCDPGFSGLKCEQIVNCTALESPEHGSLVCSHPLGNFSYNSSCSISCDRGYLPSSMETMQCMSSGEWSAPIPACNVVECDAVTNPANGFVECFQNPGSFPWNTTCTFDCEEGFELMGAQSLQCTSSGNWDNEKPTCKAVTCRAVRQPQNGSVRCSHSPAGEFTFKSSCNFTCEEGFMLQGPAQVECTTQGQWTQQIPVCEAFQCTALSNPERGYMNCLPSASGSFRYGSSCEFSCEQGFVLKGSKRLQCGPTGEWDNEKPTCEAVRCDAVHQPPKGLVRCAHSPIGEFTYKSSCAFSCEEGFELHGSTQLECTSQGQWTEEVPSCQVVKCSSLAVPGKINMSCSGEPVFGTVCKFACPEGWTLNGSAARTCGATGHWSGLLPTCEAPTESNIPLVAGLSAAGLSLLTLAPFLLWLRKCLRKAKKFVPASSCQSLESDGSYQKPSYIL

O=C(O)c1cccc(N(Cc2cccnc2)c2ccc(OC(F)F)c(OC(F)F)c2)c1
active: [4] 6.66 µM | [5] 11.1 µM | [11] 9.02 µM
not listed: [15] | [16] | [17] | [18] | [19] | [20]
inactive: all other assays above

Nc1ccc(Nc2ccccc2)cc1
inactive: [1] | [2] | [4] | [5] | [7] | [9] | [15] | [12] | [13]
active: [3] 3.97 µM | [8] 5.7 µM | [11] 2.83 µM

O=C(OC[C@H]1O[C@@H](OC(=O)c2cc(O)c(O)c(OC(=O)c3cc(O)c(O)c(O)c3)c2)[C@H](OC(=O)c2cc(O)c(O)c(OC(=O)c3cc(O)c(O)c(O)c3)c2)[C@@H](OC(=O)c2cc(O)c(O)c(OC(=O)c3cc(O)c(O)c(O)c3)c2)[C@@H]1OC(=O)c1cc(O)c(O)c(OC(=O)c2cc(O)c(O)c(O)c2)c1)c1cc(O)c(O)c(OC(=O)c2cc(O)c(O)c(O)c2)c1
active: [3] 9.47 µM | [9] 7.85 µM | [15] 9.09 µM | [10] 6.1 µM | [11] 9.13 µM
not listed: [14]
inactive: all other assays above

CC(C)=CCC/C(C)=C/CO
active: [4] 63.6 µM
not listed: [6] | [15] | [16] | [20]
inactive: all other assays above

O=C1CCCCCN1
not listed: [4] | [10] | [15] | [17] | [19] | [20]
inactive: all other assays above

COC(=O)c1ccccc1O
active: [5] 24.9 µM | [19] 2.1 µM
not listed: [4] | [10] | [14] | [17] | [18] | [20]
inactive: all other assays above

CC(C)CCO
not listed: [10] | [15] | [17]
inactive: all other assays above
